Records with an inconclusive call do not appear. A call without a number means that no potency is given here. Where a structure was tested more than once in an assay, its records may differ in their call. Active and inactive are the calls of the source. Calls come from the whole dose curve; as a rule, active = well fitted cell-killing curve with a large enough effect in the repeat runs; inconclusive = weak or mixed curves, or effect the other way; inactive = flat fitted curve, though single readings scatter.
Potency is the fitted concentration of half-maximal effect.

The experiment can be described thus: qHTS RealTime-Glo MT Cell Viability Assay in HEK293 cells - 16 hour (AID 1224872). For activity change, negative = cytotoxicity: top concentration of the series differs between compounds. Note: nearly all actives have a fitted effect of over 50% in size. The note with it: RealTime-Glo luminescence; series mostly up to 76.8 µM. The source says: National Center for Advancing Translational Sciences [NCATS]
NIH Chemical Genomics Center [NCGC]
U.S. Environmental Protection Agency [EPA]
National Institutes of Environmental Health Sciences [NIEHS]
National Toxicology Program [NTP]
U.S. Food and Drug Administration [FDA]
Measure of cell viability is critical in the cell-base assay. Analysis of cell viability is necessary for the characterization of cell responses to cytotoxic drugs and environmental stress. A RealTime-Glo MT Cell Viability Assay to monitor cell viability in real time of continues cell culture during 40 hours of compound treatment was used to screen Tox21 10K library compounds in Hek293 cells. The RealTime-Glo MT Cell Viability Assay is a nonlytic, homogeneous, bioluminescent method to measure cell viability in real time using a simple, plate-based method. The assay involves adding NanoLuc luciferase and a cell-permeant prosubstrate to cells in culture. Viable cells reduce the proprietary prosubstrate to generate a substrate for NanoLuc luciferase. This substrate diffuses from cells into the surrounding culture medium, where it is rapidly used by the NanoLuc Enzyme to produce a luminescent signal. The signal correlates with the number of viable cells, making the assay well suited for cytotoxicity studies.
Tox21 Assay Protocol Summary:
The mixture of Hek293 cell suspension and reagents were dispensed at 600cells/6 ul/well in 1536-well tissue culture treated black solid bottom plates using a Multidrop dispenser. After the assay plates were incubated at a 37 C/5% CO2 incubator for 5 hours, 23 nL of compounds dissolved in DMSO, positive and negative controls was transferred to the assay plate by a pintool work station. The plates were incubated at 37 C for 40 hours. The luminescence intensity were measured at 0h, 8h, 16h, 24h, 32h and 40h time points using ViewLux plate reader during compound treatment.
As for `O=C(O)COc1ccc(Cl)cc1`, the Potency result was “inactive”.

On to `Clc1cccc(SC2CCNCC2)n1`, for which the Potency result was “inactive”.

`C=CC(=O)OCCCCO`: the Potency entry is “inactive”.

For the molecule `C[C@@H]1CC[C@H]2[C@@H](C)C(=O)O[C@@H]3O[C@@]4(C)CC[C@@H]1[C@]32OO4`, the Potency entry was “inactive”.

Turning to `CC(=O)C(C)(C)C`, the Potency result was “inactive”. In the case of `O=C(O)CC(Cl)C(=O)O` (stereo not given), the Potency result was “inactive”. Same read-out and setting: under `CCOP(=S)(OCC)Oc1nc(Cl)c(Cl)cc1Cl` stands 21.9 µM (active) and inactive. With `CCOc1nc(F)cc2nc(S(=O)(=O)Nc3c(Cl)cccc3Cl)nn12`, the Potency entry was “inactive”. Regarding `c1ccc(C2CC2)c(OCC2=NCCN2)c1`, the Potency entry was “inactive”. Consider `O=[Se]=O`, for which the Potency entry was “inactive”. The same measure, in the same setting: for `CCCCCCCCOC(=O)c1ccc(C(=O)OCCCCCCCC)c(C(=O)OCCCCCCCC)c1` the value was “inactive”.

In the case of `CC(C)O.CC(C)O.OCCN(CCO)CCO.OCCN(CCO)CCO.[Ti]`, the Potency entry is “inactive”. On the same count and under the same terms, for `CN(N=O)c1ccc([N+](=O)[O-])cc1` the value was “inactive”; for `CCCCCCCCCC(=O)O[C@H]1CC[C@H]2[C@@H]3CCC4=CC(=O)CC[C@@H]4[C@H]3CC[C@]12C`, “inactive”; for `CN1C(=O)NC(=O)C(C)(C2=CCCCC2)C1=O` (stereo not given), “inactive”. Take `COCCOCCO`: the Potency result is “inactive”.

On to `CCOS(C)(=O)=O`, for which the Potency entry was “inactive”.

`O=C(N[C@H](c1ccccc1)[C@@H]1CN2CCC1CC2)c1c(Cl)ccc(C(F)(F)F)c1Cl`: the Potency is 78.8 µM (active). `NCC(CC(=O)O)c1ccc(Cl)cc1` (stereo not given): the activity change, negative = cytotoxicity was 0.531% [at 0.29 µM] (inactive). For the molecule `O=S1(=O)OC(c2cc(Br)c(O)c(Br)c2)(c2cc(Br)c(O)c(Br)c2)c2ccccc21`, the Potency entry was “inactive”.

For the molecule `COC(=O)C(Br)CBr` (stereo not given), the Potency entry is “inactive”.

On to `CCCN(CCC)c1c([N+](=O)[O-])cc(S(C)(=O)=O)cc1[N+](=O)[O-]`, for which the Potency is 15.5 µM (active).

On to `C=CCOC(C)=O`, for which the Potency entry was “inactive”. Same read-out and setting: for `Brc1ccc(Oc2ccccc2)cc1` the value was “inactive”. Consider `CCO[C@H]1O[C@@H]2OC3(C)CC[C@H]4[C@H](C)CC[C@@H]([C@H]1C)[C@@]24OO3`, for which the Potency entry is “inactive”.

For `N#Cc1ccc(Cl)cc1`, the Potency result is “inactive”. Turning to `CCCC(=O)Cl`, the Potency entry is “inactive”. As for `CCC(Br)(CC)C(=O)NC(N)=O`, the Potency result is “inactive”. Same read-out and setting: under `O=C(CCl)c1ccc(Cl)cc1Cl` stands 4.25 µM (active); under `COc1c(C(C)(C)C)cc([N+](=O)[O-])c(C)c1[N+](=O)[O-]`, “inactive”; under `C=CCCl`, “inactive”. With `C=COC(C)=O`, the Potency result was “inactive”. The same measure, in the same setting: under `COc1cc(Cl)c(OC)cc1Cl` stands “inactive”; under `COCC(C)N(C(=O)CCl)c1c(C)csc1C` (stereo not given), “inactive”; under `O=C(NC(=O)c1c(F)cccc1F)Nc1ccc(OC(F)(F)C(F)OC(F)(F)F)c(Cl)c1` (stereo not given), “inactive”. Same read-out and setting: under `CC(=O)NC1CCSC1=O` (stereo not given) stands “inactive”.

In the case of `C/C=C/C=O`, the Potency entry is “inactive”. On the same count and under the same terms, for `NCCCNCCCN` the value was “inactive”; for `O=Cc1ccc(Cl)cc1Cl`, “inactive”. Same read-out and setting: for `Cn1cc[n+](C)c1` (tested in a mixture with another compound) the value was “inactive”.

For the origin of these results see PubChem BioAssay (Tox21).
